Drawing on PubChem BioAssay (NCI), this text covers growth for eight compounds.

Each structure is given as a SMILES string. Compounds without any hit were thinned out: in the full panel of roughly 83,000, 20% have a hit.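 How to read the values: 0–100, growth inhibition (40 = 60% inhibited); 0, no net growth; -100 to 0, cell death (-40 = 40% of starting cells died; -100 = all dead).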 A number with no mark means an inactive call. The source made the active and inactive calls. How the source made its calls: active means growth percent below 10; inactive means the rest.

Holding throughout (assay): NCI-60 one-dose screen, 48 h (100 = growth as untreated, 0 = no growth, -100 = all killed)
Test [1] concerns HT29 colon. Conditions: 10 µM unless noted.
Test [2] has as its system SNB-75 CNS. Conditions: 10 µM unless noted.
The subject of test [3] is SNB-19 CNS. Conditions: 10 µM unless noted.
In test [4] the test system is U251 CNS. The conditions noted are these: 10 µM unless noted.
In test [5] the test system is PC-3 prostate. The conditions noted are these: 10 µM unless noted.
In test [6] the test system is SK-MEL-5 melanoma. The conditions noted are these: 10 µM unless noted.
In test [7] the test system is UACC-62 melanoma. Conditions: 10 µM unless noted.
Test [8] deals with LOX IMVI melanoma. The conditions noted are these: 10 µM unless noted.
The test system of test [9] is SK-MEL-28 melanoma. The conditions noted are these: 10 µM.
For test [10], the system named is SK-MEL-2 melanoma. Conditions: 10 µM unless noted.
Test [11] concerns EKVX NSCLC. The conditions noted are these: 10 µM unless noted.
Test [12] deals with SN12C renal. Conditions: 10 µM unless noted.
Test [13] concerns UO-31 renal. Conditions: 10 µM unless noted.
For test [14], the system named is TK-10 renal. Conditions: 10 µM unless noted.
The subject of test [15] is ACHN renal. Conditions: 10 µM unless noted.
Test [16] deals with CAKI-1 renal. Conditions: 10 µM unless noted.
Test [17] has as its system CCRF-CEM leukemia. The conditions noted are these: 10 µM unless noted.
Test [18] has as its system MOLT-4 leukemia. The conditions noted are these: 10 µM unless noted.
Test [19] deals with SR leukemia. The conditions noted are these: 10 µM unless noted.
Test [20] has as its system A498 renal. Conditions: 10 µM unless noted.

As to `CCCN1CCN(c2ccc3nc(-c4ccc5nc(-c6cc(OC)ccc6OC)[nH]c5c4)[nH]c3c2)CC1`, the growth was -23.2% (active) in [1]; 90.9% in [2]; 115% in test [3]; 85.8% in test [4]; 103% in test [5]; 99.5% in test [6]. In addition, the growth was 110% in test [7]; -83.3% (active) in test [8]; 99.4% in test [9]; 118% in [10]; 96.7% in test [11]; 99.2% in test [12]. Further, the growth in test [13] was 85.7%; in [14], 118%; in test [15], 106%; in test [16], 106%; in test [17] it was 3.98% (active); in test [18] it was 77%. Also, in [19], the growth was -25.6% (active).
On to `Cn1c(/C=C(\C#N)c2ccccc2)nc2c(N3CCOCC3)nc(Cl)nc21`, for which the growth is -54.6% (active) in test [1]; -94.9% (active) in [2]; 56.9% in test [3]; 3.21% (active) in test [4]; -62.3% (active) in test [5]; -53.8% (active) in [6]. The growth in [7] is -86.1% (active); in test [8], -87.9% (active); in test [9] it was -78.6% (active); in [10] it was -34.4% (active); in test [11] it was -72.4% (active); in test [12], -58.6% (active). Also, the growth is -100% (active) in test [13]; -63.6% (active) in [14]; -96.2% (active) in test [15]; 2.31% (active) in test [20]; 2.94% (active) in test [17]; -12.4% (active) in test [18]. In test [19], the growth is 10.7%.
For `CCC1=C[C@]2(C3CC(=O)N(c4ccccc4)C3=O)CC(C(C)(C)C)C[C@@H]2[C@@H]2C(=O)N(c3ccccc3)C(=O)[C@H]12` (some centres not stated), the growth is 74.3% in test [1]; 66.3% in test [2]; 86.2% in test [3]; 79.1% in [4]; 56.7% in [5]; 92.1% in test [6]. Also, the growth in [7] is 71.9%; in [8], 93.1%; in test [9] it was 92.6%; in [10], 82.8%; in test [11] it was 74.3%; in test [12], 89.2%. The growth in test [13] is 73.1%; in [14], 99.7%; in test [15] it was 90.5%; in [20] it was 88%; in test [17] it was 86.2%; in test [18], 80.4%. Further, the growth in [19] is 80.4%.
As to `Brc1ccc(Oc2ccc(Nc3ncnc4onc(-c5ccccc5)c34)cc2)cc1`, the growth was 95.5% in [1]; 86.7% in test [2]; 106% in test [3]; 98.9% in test [4]; 102% in [5]; 92.6% in [6]. Also, the growth in [7] is 88.6%; in test [8] it was 94.5%; in test [9], 97.2%; in test [10] it was 110%; in test [11], 105%; in [12], 94.8%. In addition, the growth in test [13] is 73%; in test [14], 110%; in test [15] it was 105%; in test [20], 82.4%; in test [17], 97.3%; in test [18] it was 94%. Further, the growth in [19] was 94.2%.
On to `O=C(/C=C/c1ccc(C(F)(F)F)cc1)c1ccc(Nc2nc(NCCO)nc(Nc3ccc(Cl)cc3)n2)cc1`, for which the growth was 5.76% (active) in [1]; 37.4% in test [2]; 76% in test [3]; -41.8% (active) in test [4]; 32.9% in [5]; 84.7% in test [6]. Besides, the growth in test [7] is 62.4%; in test [8], 0.53% (active); in [9], 73%; in test [10] it was 99.9%; in [11], 59.1%; in test [12], 79.1%. In addition, the growth in [13] was 59.9%; in [14], 86.6%; in test [15], 52.2%; in [20], 78.5%; in test [17], 18.2%; in [18], 20.7%. In addition, the growth in [19] was 21.2%.
Take `CC/C(=C(\CC)c1ccc(OCC[N+](C)(C)C)cc1)c1ccc(OC)cc1`: the growth is 39.5% in test [1]; 31.2% in test [2]; 27.1% in [3]; 21.6% in test [4]; 41.6% in test [5]; 44.1% in test [6]. Further, the growth is 42.2% in test [7]; 73.2% in test [8]; 76.7% in [9]; 98.8% in [10]; 95.6% in [11]; 51.1% in test [12]. The growth was 98.2% in test [13]; 98% in test [15]; 104% in test [16]; 53% in test [20]; 60.1% in test [17]; 65% in test [18]. In addition, the growth in test [19] was 69.3%.
Regarding `Cc1cccc2c(=O)c3c(sc12)c(NCCN)nc1ccccc13`, the growth is -54.9% (active) in test [1]; 15.2% in test [2]; -2.48% (active) in test [3]; -77.2% (active) in [4]; -42.9% (active) in test [5]; -22.9% (active) in test [6]. Further, the growth is -86.6% (active) in test [7]; -92.9% (active) in test [8]; -86.1% (active) in [9]; -34.9% (active) in test [10]; -0.232% (active) in test [11]; -75.8% (active) in test [12]. Also, the growth is -77.1% (active) in test [13]; -73.7% (active) in test [14]; -97.6% (active) in [15]; -58.4% (active) in [16]; -34.5% (active) in [17]; -59% (active) in [18]. For the same compound, in test [19], the growth is -28.3% (active).
Consider `COc1ccc(N)c(-c2cc3c(c4c2[nH]c2ccc(OC)cc24)CCCC3)c1`, for which the growth in [1] was 76.1%; in [2], 70.9%; in test [3], 88.5%; in test [4] it was 74.3%; in [5], 52.9%; in test [6] it was 94.7%. Also, the growth was 69.5% in [7]; 83.1% in test [8]; 97.7% in [9]; 95.4% in [10]; 72.5% in test [11]; 87.8% in [12]. The growth was 57.6% in test [13]; 114% in test [14]; 67.1% in test [16]; 88.8% in test [20]; 55.4% in [17]; 68.8% in test [18]. Further, in [19], the growth is 79.1%.
